# Counter-ions that a name gives are not always drawn.
# How the values were obtained:
# Experiment in all cases: thermal shift delta Tm vs DMSO control; higher = stronger stabilization (binding)
# Details in all cases: 12.5 µM; protein concentration 2 µM
# LOC_OS01G01410-cb001 = system: LOC_OS01G01410-cb001
# In short: (§1)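 Compounds dissolved in DMSO were added to purified rice kinase domain constructs, which had been expressed in E. coli, for differential scanning fluorimetry. Each well held 19.5 μl of 2 μM kinase in 100 mM potassium phosphate pH 7.5, 150 mM NaCl, 10% glycerol and 5 × SYPRO Orange. Fluorescence was followed from 25°C to 95°C at a rate of 0.05°C/s. Shifts in Boltzmann-fitted melting temperature are triplicate means relative to DMSO-only protein.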
# LOC_OS01G02750-cb003 = system: LOC_OS01G02750-cb003
# In short: as §1
# LOC_OS01G10900-cb004 = system: LOC_OS01G10900-cb004
# In short: as §1
# LOC_OS01G13800-cb001 = system: LOC_OS01G13800-cb001
# In short: as §1
# LOC_OS01G14860-cb001 = system: LOC_OS01G14860-cb001
# In short: as §1
# LOC_OS01G21960-cb002 = system: LOC_OS01G21960-cb002
# In short: as §1
# LOC_OS01G39600-cb002 = system: LOC_OS01G39600-cb002
# In short: as §1
# LOC_OS01G48390-cb002 = system: LOC_OS01G48390-cb002
# In short: as §1
# LOC_OS01G51400-cb002 = system: LOC_OS01G51400-cb002
# In short: as §1
# LOC_OS01G52050-cb004 = system: T1, LOC_OS01G52050-cb004
# T1 sequence (whole entry): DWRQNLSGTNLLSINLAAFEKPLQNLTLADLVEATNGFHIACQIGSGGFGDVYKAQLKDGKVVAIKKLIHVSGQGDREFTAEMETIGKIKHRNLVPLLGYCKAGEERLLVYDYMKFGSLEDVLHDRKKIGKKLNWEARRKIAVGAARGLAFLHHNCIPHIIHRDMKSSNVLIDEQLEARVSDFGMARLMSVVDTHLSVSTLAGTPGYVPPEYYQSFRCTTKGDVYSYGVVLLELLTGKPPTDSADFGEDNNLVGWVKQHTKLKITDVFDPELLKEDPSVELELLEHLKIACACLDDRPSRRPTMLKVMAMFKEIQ
# In short: as §1
SMILES,thermal shift delta Tm (LOC_OS01G01410-cb001) [°C],thermal shift delta Tm (LOC_OS01G02750-cb003) [°C],thermal shift delta Tm (LOC_OS01G10900-cb004) [°C],thermal shift delta Tm (LOC_OS01G13800-cb001) [°C],thermal shift delta Tm (LOC_OS01G14860-cb001) [°C],thermal shift delta Tm (LOC_OS01G21960-cb002) [°C],thermal shift delta Tm (LOC_OS01G39600-cb002) [°C],thermal shift delta Tm (LOC_OS01G48390-cb002) [°C],thermal shift delta Tm (LOC_OS01G51400-cb002) [°C],thermal shift delta Tm (LOC_OS01G52050-cb004) [°C]
C[C@@H](Oc1cc(-n2cnc3ccc(CN4CCN(C)CC4)cc32)sc1C(N)=O)c1ccccc1C(F)(F)F,0.17,0.34,3.48,0.56,0.12,1.19,0.33,0.1,-0.17,0.53
COc1cc(Nc2ncc(F)c(Nc3ccc4c(n3)N(COP(=O)(O)O)C(=O)C(C)(C)O4)n2)cc(OC)c1OC [R788 (Fostamatinib) Disodium],0.8,1.55,0.2,0.19,1.64,1.94,5.17,0.57,0.49,1.51
CC(C)(C)Cn1c(N)nc2ccc(-c3[nH]c(C(C)(C)C)nc3-c3ccc(F)cc3)nc21,0.51,-0.68,0,-0.49,-0.02,-0.11,-0.5,1.19,-0.1,-0.09
CNC(=O)c1cc(COc2nnc(Nc3ccc(Cl)cc3)c3ccoc23)ccn1 [Telatinib],0.67,0.92,0.29,0.36,0.15,0.85,-0.38,0.26,0.08,0.21
CC[C@@](C)(Nc1ccnc(-c2c[nH]c3ncccc23)n1)C(=O)NCC(F)(F)F [Decernotinib (VX-509)],0.58,1.32,-0.38,0.4,0.78,3.1,-0.05,1.08,0.22,0.18
CC(C)CCN1c2nc(Nc3cc(F)c(O)c(F)c3)ncc2N(C)C(=O)C1C (stereo not given),2.96,1.52,2.63,0.08,3.74,1.92,3.67,1.58,0.67,5.38
N=C(N)NC(=N)NCCc1ccccc1 [Phenformin HCl],0.54,0.14,0.3,-0.2,0.25,0.77,-0.37,0.38,0.25,0.48
CCN(CC)CCCC(C)Nc1ccnc2cc(Cl)ccc12 (stereo not given) [Chloroquine Phosphate],0.08,1.04,0.14,0.44,0.13,0.63,-0.06,-0.02,0,-0.11
CC(C)n1nc(-c2cc3cc(O)ccc3[nH]2)c2c(N)ncnc21 [Torkinib (PP242)],0.97,0.22,0.64,0.08,0.52,0.37,-0.17,0.78,0.2,0.85
N#Cc1ccc(-c2c(-c3ncn[nH]3)sc(N3CCOCC3)c2C#N)c(F)c1,0.3,0.97,4.91,0.46,0.41,1.16,0.28,0.62,0.12,0.29
CCOc1cc(C(=O)N2CCC(N3CCN(C)CC3)CC2)ccc1Nc1ncc2c(n1)N(C1CCCC1)c1ccccc1C(=O)N2C,0.26,0.37,0.01,-0.42,0,0.3,-0.95,0,-0.1,-0.46
COC1(c2sc3c(N4CCOCC4)nc(-c4cnc(N)nc4)nc3c2C)COC1,1.79,-0.24,1.43,0.47,0.4,0.39,0.28,0,-0.11,0.03
COc1cc(OC)c(/C=C/S(=O)(=O)Cc2ccc(OC)c(NCC(=O)O)c2)c(OC)c1,0.51,1.22,0.58,0.83,0.27,0.96,-0.03,0.33,0.1,0.51
CCC[C@H](NC(=O)/C(C#N)=C/c1cccc(Br)n1)c1ccccc1 [Degrasyn (WP1130)],-2.54,-8.18,0.28,0.06,-2.02,0.19,-4.1,-0.09,-1.59,-3.54
CN(C)C/C=C/C(=O)Nc1cc2c(Nc3ccc(F)c(Cl)c3)ncnc2cc1O[C@H]1CCOC1 [Afatinib (BIBW2992) Dimaleate],0.1,2.11,5.05,0.72,3.86,1.14,1.17,2.48,0.14,1.67
Cc1cc2c(F)c(Oc3ncnn4cc(OC[C@@H](C)OC(=O)[C@H](C)N)c(C)c34)ccc2[nH]1,1.74,0.78,0.61,0.4,0.52,0.54,0.75,0.96,-0.47,-0.05
NC(=O)c1cnc2[nH]ccc2c1N[C@@H]1[C@@H]2CC3C[C@H]1C[C@@](O)(C3)C2,3.91,3.77,1,0.16,5.61,2.38,5.22,4.09,0.18,4.66
COc1cc2nccc(Oc3ccc(NC(=O)C4(C(=O)Nc5ccc(F)cc5)CC4)cc3)c2cc1OC [Cabozantinib malate (XL184)],0.01,0.45,0.03,0.12,0.34,0.57,0.26,3.62,0.63,0.38
CNC(=O)c1cc(Oc2ccc(NC(=O)Nc3ccc(Cl)c(C(F)(F)F)c3)cc2)ccn1 [Sorafenib Tosylate],2.14,5.21,1.97,1.97,5.9,2.13,2.03,2.56,1.31,5.16

# Reference: the supplement of paper PMC9694430
